Pf Dd2 growth: inhibitors of Plasmodium falciparum Dd2 growth. 120,000 compounds, 4.3% hits. P. falciparum Dd2 growth, SYBR Green, 72 h. Potency, µM (series often up to 28.9 µM), most hits filed as inhibitors. AID 1347417; active = well fitted inhibition curve with a large enough effect; note: nearly all actives have a fitted effect of over 65% in size
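Infected erythrocytes (Dd2, 0.3% parasitemia, 2.5% hematocrit final) are added to compound in RPMI-1640/Albumax II medium, grown 72 h at 37C in low oxygen, then lysed with saponin/Triton-X containing SYBR Green and read by fluorescence.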
Large screens that a line does not name were inactive. Shown is part of a subset that was picked to be rich in hits.

Cc1ccccc1C(=O)Nc1cccc(NC(=O)c2ccc(C(C)(C)C)cc2)c1	Pf Dd2 growth 12.6µM
Cc1cc(C)c(NC(=O)CSC2=Nc3ccccc3C3=NC(CC(=O)NCc4cccs4)C(=O)N23)c(C)c1 (configuration not stated)	Pf Dd2 growth 12.6µM
COc1ccc(C2Cn3cnc(C(=O)N4CCC(C(=O)Nc5ccc(C)cc5)CC4)c3CO2)cc1 (configuration not stated)	none
COc1ccc(C(=O)N2CCCN(S(=O)(=O)c3ccccc3)CCC(=O)NCC2)cc1F	none
Cc1ccc(NC(=O)c2cc(S(=O)(=O)N3CCCC3)c[nH]2)c(C)c1	none
Cc1ccc(CNC(=O)c2noc(-c3ccc(F)cc3)n2)cc1	none
Fc1ccc(-c2cc(CC3(NCc4cccnc4)COC3)no2)cc1	none
COc1ccc2c(c1)OCC(CNC(=O)c1cc(-c3ccncc3)n[nH]1)C2 (configuration not stated)	Pf Dd2 growth 13µM
CCOC(=O)c1c(NC(=O)c2ccc(F)cc2)sc2c1CCC(CC)C2 (configuration not stated)	none
Cc1cccc(-c2nc3cc(C)ccc3cc2CN2CCN(CCCO)CC2)c1	none
c1cnc2nc(-c3ccncc3)[nH]c2c1	none
COCc1ccc(C(=O)NCc2cc3n(n2)CCCN(CC(C)C)C3)o1	none
Cc1ccc(CCNC(=O)C2CC(=O)N(CCc3ccccc3)C2)cc1 (configuration not stated)	none
CCOc1ccc(CCNC(=O)c2ccc3c(c2)N(Cc2ccccc2)C(=O)c2ccccc2S3=O)cc1OCC (configuration not stated)	none
Cc1ccc(-n2nc(C(=O)N3CCN(c4cc(C)ccc4C)CC3)c3c4ccccc4n(C)c3c2=O)cc1	none
CCc1cc(NC(CCO)c2ccccc2)n2nc(C)c(C)c2n1 (configuration not stated)	none
Cc1cccc(NC(=O)c2c(NC(=O)C(F)(F)F)sc3c2CCCCC3)c1	Pf Dd2 growth 4.5µM
CN(C)c1ccc(CN2CCc3nc(C4CC4)nc(-c4ccc(O)cc4)c3CC2)cc1	none
CN1CCN(C(=O)c2cnn(-c3cccc(F)c3)c2C2CCN(C(=O)OC(C)(C)C)CC2)CC1	none
COc1ccccc1C(=O)N1CCc2nc(C(C)C)nc(-c3ccc(Cl)cc3)c2CC1	none
N#Cc1ccc(S(=O)(=O)N[C@H]2[C@H](O)[C@H](O)C[C@@H]2c2ccc(C(F)(F)F)cc2)cc1	Pf Dd2 growth 11.2µM
CC(=O)c1ccc(NC(=O)O[C@@H]2CO[C@H]3[C@@H]2OC[C@@H]3NC(=O)NCc2ccccc2)cc1	none
CCN(CC)Cc1cnc2c(C(=O)Nc3ccc(Cl)cc3C)cnn2c1	none
Cn1cnc(S(=O)(=O)N2CC(N(Cc3ccccc3)C3CCOCC3)C2)c1	none
O=C([C@H]1O[C@H](CCN2CCN(c3ccccc3)CC2)CC[C@@H]1O)N1CCOCC1	none
COc1ccc(Cl)cc1NC(=O)c1nnn(Cc2cccc(C(F)(F)F)c2)c1N	none
COc1ccc(-c2cc(C(=O)Oc3cccc(C)c3)c3cc(C)ccc3n2)cc1	none
COCCC(=O)N1CCC(N2C(=O)CCC2C(=O)NCc2ccccc2)CC1 (configuration not stated)	none
CCN(CC)S(=O)(=O)c1cccc(C(=O)Nc2ccccc2C(=O)Nc2ccc(OC)cc2)c1	Pf Dd2 growth 7.08µM
CCn1c(C2CCCN(Cc3ccccn3)C2)nn(C)c1=O (configuration not stated)	none
CCN1c2cc(C(=O)Nc3ccc(OC)c(OC)c3)ccc2C(=O)N2CCCCCC21 (configuration not stated)	none
O=C(c1ccccc1OCC1CCCN(C2CCCC2)C1)N1CCCC1 (configuration not stated)	none
COc1ccccc1C(=O)Nc1ccc([C@@H](O)[C@H]2COCC(=O)N2Cc2ccccc2F)cc1	none
COc1ccc2nc([C@H]3CCN(CCCc4ccccc4)C3)[nH]c2c1	Pf Dd2 growth 11µM
CC(C)(C)CN[C@@H]1CO[C@H](CNC(=O)c2ccc(F)cc2)[C@H]1O	none
Cc1noc(C)c1CC(=O)N1CCCC(Cc2nc(C3CCOCC3)no2)C1 (configuration not stated)	none
COCc1cc(C[C@@H]2CC[C@H](O)[C@@H](CNC(=O)Nc3ccccc3)O2)no1	none
N#Cc1ccccc1CN1CCC(Cc2nncn2-c2ccccc2)CC1	none
Cc1cccc(C)c1-c1nc(C(=O)NCc2ccsc2)n2ccccc12	Pf Dd2 growth 8.9µM
CN1CCN(c2ccc3ncc(Nc4ccc5c(c4)OCCO5)n3n2)CC1	Pf Dd2 growth 7.9µM
O=C(O)C1CNCCN(Cc2ccc(-c3nn[nH]n3)cc2)C1 (configuration not stated)	none
COc1cccc(CNC(=O)CCC2CCN(C(=O)c3ccccc3F)CC2)c1OC	none
O=C(c1ccc(F)cc1)N1CCN(C(=O)c2nnn3c2COC(c2ccc(Cl)cc2)C3)CC1 (configuration not stated)	none
COCCN1CCC(N2CCN(S(=O)(=O)c3ccc(Cl)s3)CC2)C1=O (configuration not stated)	none
CC(C)C1=NOC2(CCN(C(=O)C3CCCC3)CC2)C1	none
COc1ccc(Cl)c2sc(NC(=O)c3ccc(S(=O)(=O)N4CCCC4)cc3)nc12	none
COCCNC(=O)C1COC2(CCN(C(=O)c3ccccc3Cl)CC2)N1C(=O)c1ccccc1C (configuration not stated)	none
Cc1ccc(-n2ncc3c(NC4CCCCCC4)ncnc32)cc1Cl	none
OCCCc1nc2n(n1)C(c1cccc(Cl)c1)C=C(c1ccccc1)N2 (configuration not stated)	none
CC(=O)NC1(C)CCCN(Cc2cc(Br)cs2)C1 (configuration not stated)	none
CN(Cc1ccccc1)C(=O)c1ccc(CSc2nc3cccnc3n2Cc2ccccc2F)cc1	none
O=C(Nc1ccc2c(c1)OCO2)C1CCc2sc(C(=O)N3CCCC3)cc2C1 (configuration not stated)	none
CCCN1CCN(C(=O)c2ccc3c(c2)n(CC)c(=O)c2ccnn23)CC1	none
COc1ccc(CNC(=O)C[C@@H]2C[C@@H](C(C)C)[C@H](CC#N)C=C2C)cc1	none
Cc1c(NC(=O)c2ccc(N3CCC(C)CC3)c([N+](=O)[O-])c2)cccc1-c1nc2ccccc2o1	none
COCCN1CC(C(=O)N(C)Cc2sccc2C)CCC1=O (configuration not stated)	none
COc1ccc(-c2noc(-c3cccn3CC(=O)N3CCc4ccccc43)n2)cc1F	none
COc1ccc2[nH]c3c(c2c1)CCNC31CCN(C(=O)C2CC=CC2)CC1	none
CCOC(=O)c1[nH]c(C)c(CCC(=O)NCc2ccccc2)c1C	none
COc1ccc(-c2cc(N3CCCN(C(=O)CCCc4ccccc4)CC3)n[nH]2)cc1	Pf Dd2 growth 2.2µM
OC(c1cccc(C(F)(F)F)c1)c1nc(Nc2cccc(Cl)c2)n[nH]1 (configuration not stated)	Pf Dd2 growth 7.9µM
O=C1c2c(nc(CNc3cccc(F)c3)n2Cc2ccccc2)NCCN1CCN1CCOCC1	none
COCCN1C(=O)c2ccccc2C(C(=O)NCCCc2ccccc2)C12CCCC2 (configuration not stated)	Pf Dd2 growth 11µM
Cc1cnc(=O)[nH]c1SCC(=O)Nc1nc2ccccc2s1	none
CC(=O)c1[nH]c(C)c(C(=O)N[C@H]2[C@H]3CCO[C@H]3[C@@H]2N2CCCC2)c1C	none
O=C(c1cccc(Cl)c1)N1CCN(c2cc(-c3ccccc3)[nH]n2)CC1	none
CC(C)[C@@H]1CN(C(=O)c2ccc(F)cc2F)C[C@H]1NS(=O)(=O)N(C)C	none
Cc1oc(C(O)c2ccccc2)nc1C(=O)Nc1ccc2c(c1)NC(=O)CO2 (configuration not stated)	Pf Dd2 growth 10µM

High-throughput results as filed in PubChem BioAssay.
